Results on 14 sequences are retold here after the supplement of paper PMC6555819.

What all share (test): PBM binding z-score (relative to random genomic background probes); higher = stronger binding; sequences stand for … in GC…GCGATTGACAGCGTAGAATGAAGG
The subject of assay [1] is RARb homodimer (NR concentration 270 nM). The method, boiled down: (§1)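 Each nuclear receptor dimer, without ligand, was incubated for 1 h on custom Agilent 4×180K protein-binding microarrays. Binding was detected with antibodies against each partner (one per run), and scanned fluorescence was regression-normalized. The binding z-scores are referenced to random human genomic background probes.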

In assay [2] the test system is RARg:RXRa (NR concentration 270 nM, RXRa partner concentration 90 nM). The method, boiled down:
as §1

Assay [3] concerns RARg homodimer (NR concentration 270 nM). In outline: as §1
The test system of assay [4] is RXRa DBDmut IVT, anti-RXR (DBD mutation: RXRa K156A/R161A, NR concentration 90 nM). The method, boiled down: as §1
Assay [5] has as its system RXRa homodimer (NR concentration 180 nM). The method, boiled down:
as §1

Assay [6] concerns THRa:RXRa (NR concentration 90 nM, RXRa partner concentration 90 nM). In outline:
as §1

For assay [7], the system named is THRa homodimer (NR concentration 90 nM). The method, boiled down:
as §1

In assay [8] the test system is VDR homodimer (NR concentration 270 nM). The method, boiled down: as §1

Take ATCTCTAGGTAGAAGTTCAGTGAATCCCGAGGAT: the PBM binding z-score was determined as 1.2 in assay [1]; 0.74 in assay [2]; 0.979 in assay [3]; 0.251 in assay [4]; 0.602 in assay [5]; 0.355 in assay [6]. For the same sequence, the PBM binding z-score is -0.305 in assay [7] and 1.28 in assay [8].

Consider CCTACTGGGCCACAGGTCATTGATTCCAATGCTC, for which the PBM binding z-score in assay [1] stood at 2.48; in assay [2] it was 2.14; in assay [3], 1.94; in assay [4], 0.14; in assay [5], 2.23; in assay [6], 1.54. For the same sequence, the PBM binding z-score turned out to be 0.651 in assay [7] and 1.13 in assay [8].

For TCGAGTACGTTAGTCGGGGCATTCAGCCAACATA, the PBM binding z-score in assay [1] was 0.0909; in assay [2], -0.237; in assay [3] it was -0.247; in assay [4], 3.19; in assay [5] it was -0.238; in assay [6], -0.142. Also, the PBM binding z-score is -0.507 in assay [7] and 1.51 in assay [8].

Regarding TAGCCTATGTCATTGGGCCAGTATAGTACGCATC, the PBM binding z-score in assay [1] is -0.0367; in assay [2], 0.242; in assay [3], 0.413; in assay [4], -0.587; in assay [5], 0.472; in assay [6], -0.314. In addition, the PBM binding z-score was -0.671 in assay [7] and -0.244 in assay [8].

With TTACCAAGGTGAAAGGTCGTTTATGCACGCCTTG, the PBM binding z-score in assay [1] was found to be 2.24; in assay [2] it was 3.89; in assay [3], 1.62; in assay [4], 1.14; in assay [5], 5.38; in assay [6], 3.17. The PBM binding z-score turned out to be 0.854 in assay [7] and 2.03 in assay [8].

Turning to CCGACTGGGGCAATGTTACCATAACGCACAGCCA, the PBM binding z-score in assay [1] was -0.131; in assay [2], 0.0448; in assay [3] it was 0.359; in assay [4] it was -0.0343; in assay [5] it was -0.0938; in assay [6] it was -0.53. Moreover, the PBM binding z-score in assay [7] was -0.342; in assay [8], -0.569.

GCAGACAGGTGAAACGCAGATAACTCAGGGTGGC: the PBM binding z-score is -0.0268 in assay [1]; 0.355 in assay [2]; 0.45 in assay [3]; -0.555 in assay [4]; 0.883 in assay [5]; 0.121 in assay [6]. Further, the PBM binding z-score was -0.589 in assay [7] and -0.804 in assay [8].

Regarding CCTAGTTGGTCAGGAGGTCATACACCGGATATGA, the PBM binding z-score in assay [1] turned out to be 3.79; in assay [2], 4.56; in assay [3] it was 3.35; in assay [4] it was 0.572; in assay [5] it was 4.2; in assay [6] it was 3.23. Further, the PBM binding z-score in assay [7] stood at 1.8; in assay [8], 2.73.

On to ATCTCTAGGAAAAAGTTCAGTGAATCCCGAGGAT, for which the PBM binding z-score in assay [1] is 1.74; in assay [2] it was 1.01; in assay [3] it was 1.4; in assay [4] it was 0.393; in assay [5], 0.399; in assay [6], 0.0597. The figures for the PBM binding z-score in assay [7] and in assay [8] were -0.127 and 1.42, respectively.

For AATACAGGCTCATCGTAGGCCAGAGTACGCACAG, the PBM binding z-score was 0.104 in assay [1]; -0.0529 in assay [2]; 0.066 in assay [3]; -0.472 in assay [4]; -0.0365 in assay [5]; 0.0323 in assay [6]. The PBM binding z-score in assay [7] was -0.199; in assay [8], 0.118.

Turning to CGTCAAATTTCAACTAAGGTAACGTAAAGCACGC, the PBM binding z-score in assay [1] was determined as 0.545; in assay [2] it was 0.344; in assay [3], 0.568; in assay [4], 0.715; in assay [5], 0.436; in assay [6] it was 2.71. The figures for the PBM binding z-score in assay [7] and in assay [8] were 1.89 and 0.604, respectively.

Take CGTCAAAGTTCAAGGTAACGCAACAGAAAGCAGC: the PBM binding z-score in assay [1] worked out at 3.59; in assay [2], 5.16; in assay [3] it was 6.13; in assay [4] it was 4.31; in assay [5] it was 4.24; in assay [6] it was 2.97. In addition, the PBM binding z-score in assay [7] was found to be 1; in assay [8], 3.74.

In the case of TCTTGTAGATCAACAGGAGGTCAAGAAAGATCGA, the PBM binding z-score in assay [1] came to 3.47; in assay [2] it was 4.04; in assay [3], 2.84; in assay [4], 0.518; in assay [5] it was 3.64; in assay [6], 3.02. The PBM binding z-score is 0.86 in assay [7] and 0.803 in assay [8].

In the case of TAGCGTAGGTCATGCGGGCCAGTATAGTGTCGGC, the PBM binding z-score in assay [1] amounted to 2.91; in assay [2] it was 4.14; in assay [3], 4.63; in assay [4] it was 0.594; in assay [5], 3.78; in assay [6], 2.27. For the same sequence, the PBM binding z-score in assay [7] is -0.424; in assay [8], 0.141.
